# Results: PubChem BioAssay (NCATS)
# Inconclusive results are not listed. Values without a mark were called inactive. Calls come from the whole dose curve; as a rule, active = well fitted activation curve with a large enough effect; inconclusive = small, poorly fitted or top-dose-only effect; inactive = flat fitted curve, though single readings scatter. Where a SMILES comes first, the peptide text is derived from it. The star is where a group is joined. AFC = O=c1cc(C(F)(F)F)c2ccc(N*)cc2o1
# Test: Primary redox qHTS assay for identification of artifact compounds. (AID 1845223);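 note: 0% = DMSO and 100% = reference compound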
# Conditions: Amplex Red/HRP redox cycling with DTT, fluorescence; series mostly up to 53.8 µM; redox activity (% of DA3003): at the top concentration
# Procedure, shortened: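 Amplex Red (25 uM) and HRP (250 mU/mL) in HBSS, with compounds for 15 min, then 250 uM DTT for 30 min, room temperature, dark. Fluorescence 525/598 nm read; normalized to DMSO and 10 uM DA3003; Hill fit.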
row,SMILES,redox activity (% of DA3003)
1,CO[C@H]1O[C@@H]2O[C@]3(C)CC[C@H]4[C@H](C)CC[C@@H]([C@H]1C)[C@@]24OO3,8.93%
2,COc1ccc2cc(C(C)C(=O)Oc3ccc(C(N)=S)cc3)ccc2c1 (stereo unspecified),-4.3%
3,CS(=O)(=O)c1ccc(-c2nnc(/C=C/c3nnc(-c4ccc(C#N)cc4)o3)n2-c2ccccc2Cl)nc1,-1.07%
4,CC(Nc1ncnc2nc[nH]c12)c1cc2cccc(Cl)c2c(=O)n1-c1ccccc1 (stereo unspecified),-2.18%
5,N#Cc1ccc(-c2cnc3[nH]cc(NC(=O)c4cccnc4)c3c2)cc1,-8.55%
6,COC(C(=O)N1Cc2[nH]nc(NC(=O)c3ccc(N4CCN(C)CC4)cc3)c2C1)c1ccccc1 (stereo unspecified),3.98%
7,CC(=O)SCC(=O)c1ccc(NS(=O)(=O)c2ccc(OCCCN(C)C)cc2)nc1,5.3%
8,OC1CCC(Nc2ncc3nc(Nc4c(F)cc(F)cc4F)n([C@H]4CCOC4)c3n2)CC1 (stereo partly specified),-2.9%
9,COc1cc2nc(N3CCC(N4CCCCC4)CC3)nc(NC3CCCCCC3)c2cc1OC,-0.245%
10,Nc1nc(-n2cc(C(=O)O)c(=O)c3cc(F)c(N4CC(O)C4)c(Cl)c32)c(F)cc1F,-1.29%
11,CC(NC(=O)C(O)C(C)C)C(=O)NC1C(=O)N(C)CCc2ccccc21 (stereo unspecified),-6.96%
12,Cc1ccc(-c2ccc3c(ccc4sc5c(c43)NC[C@@H](C)NC5=O)n2)cn1,-3.75%
13,CC1(c2nc3c(C(N)=O)cccc3[nH]2)CCCN1 (stereo unspecified),-6.12%
14,O=[N+]([O-])c1cn2c(n1)OCC(OCc1ccc(OC(F)(F)F)cc1)C2 (stereo unspecified),13.1%
15,NCc1c[nH]c(=S)n1[C@@H]1CCc2c(F)cc(F)cc2C1,-5.45%
16,CC(=O)OC1C(=O)C2(C)C(O)CC3OCC3(OC(C)=O)C2C(OC(=O)c2ccccc2)C2(O)CC(OC(=O)C(O)C(NC(=O)c3ccccc3)c3ccccc3)C(C)=C1C2(C)C (stereo unspecified),8.78%

row,SMILES,redox activity (% of DA3003)
1,CCOc1ccc(NC(=S)N2CCC(C(O)(c3ccccc3)c3ccccc3)CC2)cc1,-3.24%
2,CCCNc1ccc2ncc(-c3ccc4[nH]ncc4c3)n2n1,-2.08%
3,CC(=O)N[C@@H](Cc1c[nH]c2ccccc12)C(=O)N[C@@H](CCC(=O)O)C(=O)N[C@@H](Cc1cnc[nH]1)C(=O)N[C@@H](CC(=O)O)C(=O)Nc1ccc2c(C(F)(F)F)cc(=O)oc2c1 (Ac-WEHD-{AFC}),18.8%
4,COc1ccc(CNC(=O)c2sc3nc(C)cc(C)c3c2N)cc1,7.32%
5,CCc1c(C)nc2c(-c3cnn(-c4cc(CO)ccn4)c3)c[nH]n2c1=O,-3.08%
6,O=C(Nc1ccc(S(=O)(=O)Nc2nccs2)cc1)C(c1ccccc1)c1ccccc1,7.82%
7,COc1cccc2cc3c(c(O[C@@H]4O[C@H](CO[C@@H]5O[C@H](CO)[C@@H](O)[C@H](O)[C@H]5O)[C@@H](O)[C@H](O)[C@H]4O)c12)C(C)OC3=O (stereo partly specified),11.8% [at 25.6 µM]
8,Cc1ccc(S(=O)(=O)Cc2nc(-c3ccc(C(=O)NCc4cccnc4)cc3)oc2C)cc1,1.46%
9,COc1cc2nc(N3CCCC3)nc(NCCCCCN3CCCC3)c2cc1OC,5.25%
10,CS(=O)(=O)NCC1CCC(Nc2nc3c(s2)CCSc2ccccc2-3)CC1 (stereo unspecified),7.22%
11,Cc1cc(=O)oc2c(C=O)c(O)ccc12,2.72%
12,CN(C)CCCCC(=O)Nc1ccc(NC(=S)NC(=O)c2ccc(C(C)(C)C)cc2)cc1,10.2%
13,Cc1cc(Nc2ccc(NC(=O)c3ccc(Nc4ccnc5ccccc45)cc3)cc2)nc(N)n1,-7.11%
14,COC(=O)N[C@H](C(=O)N1[C@@H]2CC[C@@H](C2)[C@H]1c1nc2ccc(-c3ccc4c(c3)C(F)(F)c3cc(-c5cnc([C@@H]6CCC7(CC7)N6C(=O)[C@@H](NC(=O)OC)C(C)C)[nH]5)ccc3-4)cc2[nH]1)C(C)C,-1.11% [at 25.6 µM]
15,O=C1OCC(c2ccccc2)=C1Cc1ccccc1,-18.3%
